# Reference: PubChem BioAssay
# Activity calls are given as the source filed them.
# How the values were obtained:
# [1] = binders of probe aFSTL3 on microarray, primary screen, stem cell growth factor project, biochemical, small-molecule microarray, fluorescence 635/667 (AID 1064); settings: higher = more signal;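 also: measures binding of the biotinylated anti-FSTL3 antibody to printed compounds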
# [2] = binders from COS7 lysate, DM2A8 probe, primary screen, torsin A project, cell lysate, small-molecule microarray, fluorescence 635/667 (AID 1065); settings: higher = more signal, COS7 lysate expressing mutant human TOR1A
# [3] = binders of probe aFGF2 on microarray, primary screen, stem cell growth factor project, biochemical, small-molecule microarray, fluorescence 635/667 (AID 1067); settings: higher = more signal;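 also: measures binding of biotinylated aFGF2 protein to printed compounds on slides; z-score merges feature fluorescence and signal-to-noise across triplicate slides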
# [4] = binders of probe aFGF10 on microarray, primary screen, stem cell growth factor project, biochemical, small-molecule microarray, fluorescence 635/667 (AID 1071); settings: higher = more signal;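 also: score merges 667 nm spot intensity and signal to noise from triplicate slides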
# [5] = molecular target: Neurogenic locus notch homolog protein 2 (Homo sapiens) (UniProt Q04721); assay: Notch2 binders on small-molecule microarrays, primary screen, biochemical, small-molecule microarray, 635 nm fluorescence, stem cell growth factors (AID 1073); settings: Notch2 binding, higher = more signal
# Chain of Neurogenic locus notch homolog protein 2 (Homo sapiens) (Q04721 whole entry, looked up, canonical isoform): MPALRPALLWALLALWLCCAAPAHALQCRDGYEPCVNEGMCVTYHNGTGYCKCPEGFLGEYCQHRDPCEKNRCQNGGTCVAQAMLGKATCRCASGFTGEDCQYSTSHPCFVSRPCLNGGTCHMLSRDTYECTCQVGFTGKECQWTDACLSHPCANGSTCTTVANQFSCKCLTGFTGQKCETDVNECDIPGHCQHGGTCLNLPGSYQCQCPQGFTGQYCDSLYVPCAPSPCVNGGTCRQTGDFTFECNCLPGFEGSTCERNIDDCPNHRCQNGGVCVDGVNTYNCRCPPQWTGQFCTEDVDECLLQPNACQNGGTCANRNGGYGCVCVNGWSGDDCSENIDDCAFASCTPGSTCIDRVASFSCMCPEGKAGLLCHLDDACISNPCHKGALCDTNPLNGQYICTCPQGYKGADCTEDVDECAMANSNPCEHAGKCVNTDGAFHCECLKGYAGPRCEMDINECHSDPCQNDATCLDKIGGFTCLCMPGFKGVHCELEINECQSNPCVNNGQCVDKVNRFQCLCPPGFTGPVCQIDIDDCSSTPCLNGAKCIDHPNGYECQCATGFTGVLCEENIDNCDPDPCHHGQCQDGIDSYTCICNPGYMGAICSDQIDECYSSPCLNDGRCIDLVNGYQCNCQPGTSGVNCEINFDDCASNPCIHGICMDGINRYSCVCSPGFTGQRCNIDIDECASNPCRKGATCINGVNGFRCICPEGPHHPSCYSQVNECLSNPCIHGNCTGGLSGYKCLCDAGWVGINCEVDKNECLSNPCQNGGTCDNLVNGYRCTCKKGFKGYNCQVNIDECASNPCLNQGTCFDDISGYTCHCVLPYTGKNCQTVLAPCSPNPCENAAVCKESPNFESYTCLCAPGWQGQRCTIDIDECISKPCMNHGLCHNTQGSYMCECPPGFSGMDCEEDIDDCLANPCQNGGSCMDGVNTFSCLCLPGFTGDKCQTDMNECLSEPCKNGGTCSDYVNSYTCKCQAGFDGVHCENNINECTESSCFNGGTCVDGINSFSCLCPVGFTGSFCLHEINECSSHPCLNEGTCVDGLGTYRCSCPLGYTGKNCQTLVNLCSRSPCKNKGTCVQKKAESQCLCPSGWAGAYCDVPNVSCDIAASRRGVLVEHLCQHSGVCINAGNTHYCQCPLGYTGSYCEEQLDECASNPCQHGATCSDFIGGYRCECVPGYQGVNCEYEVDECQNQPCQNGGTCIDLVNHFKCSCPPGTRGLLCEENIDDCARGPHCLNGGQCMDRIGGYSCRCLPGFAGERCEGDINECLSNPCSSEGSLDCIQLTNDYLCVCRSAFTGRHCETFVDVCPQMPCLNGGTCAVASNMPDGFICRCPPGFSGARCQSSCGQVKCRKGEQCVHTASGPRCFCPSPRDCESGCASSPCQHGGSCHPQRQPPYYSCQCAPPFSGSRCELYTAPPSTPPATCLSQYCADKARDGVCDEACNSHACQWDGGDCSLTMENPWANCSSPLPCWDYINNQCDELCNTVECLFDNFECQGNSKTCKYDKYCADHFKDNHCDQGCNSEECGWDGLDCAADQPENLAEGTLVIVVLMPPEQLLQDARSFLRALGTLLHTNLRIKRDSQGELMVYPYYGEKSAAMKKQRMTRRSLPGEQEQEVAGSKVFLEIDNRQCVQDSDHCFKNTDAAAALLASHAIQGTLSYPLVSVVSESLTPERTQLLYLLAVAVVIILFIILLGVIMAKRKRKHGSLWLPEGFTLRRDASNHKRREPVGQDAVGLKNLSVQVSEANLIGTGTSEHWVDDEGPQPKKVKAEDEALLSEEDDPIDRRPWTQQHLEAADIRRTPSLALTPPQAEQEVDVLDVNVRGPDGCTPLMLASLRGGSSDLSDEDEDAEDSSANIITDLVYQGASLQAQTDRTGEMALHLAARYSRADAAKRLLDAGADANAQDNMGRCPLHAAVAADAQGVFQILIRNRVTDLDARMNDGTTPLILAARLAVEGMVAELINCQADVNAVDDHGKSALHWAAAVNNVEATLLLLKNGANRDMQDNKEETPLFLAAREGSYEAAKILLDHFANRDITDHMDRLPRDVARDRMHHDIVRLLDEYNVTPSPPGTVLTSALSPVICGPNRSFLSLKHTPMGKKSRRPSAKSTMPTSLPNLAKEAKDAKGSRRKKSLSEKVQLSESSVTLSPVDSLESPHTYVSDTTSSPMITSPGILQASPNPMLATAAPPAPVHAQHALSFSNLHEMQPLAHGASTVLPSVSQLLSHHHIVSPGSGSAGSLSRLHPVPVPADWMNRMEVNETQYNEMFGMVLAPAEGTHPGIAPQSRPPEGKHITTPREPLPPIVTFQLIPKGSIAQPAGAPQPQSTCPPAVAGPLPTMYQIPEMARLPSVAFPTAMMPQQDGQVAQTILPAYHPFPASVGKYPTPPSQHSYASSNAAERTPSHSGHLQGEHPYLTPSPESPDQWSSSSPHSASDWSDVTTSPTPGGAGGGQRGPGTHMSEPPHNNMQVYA
# [6] = molecular target: Pro-neuregulin-1, membrane-bound isoform (Homo sapiens) (UniProt Q02297); assay: NRG1 binders on small-molecule microarrays, primary screen, psychiatric disease protein project, biochemical, small-molecule microarray, fluorescence 635/667 (AID 1075); settings: NRG1 binding, 635 nm fluorescence, higher = more signal;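 also: score combines 667 nm spot fluorescence with signal to noise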
# Chain of Pro-neuregulin-1, membrane-bound isoform (Homo sapiens) (Q02297 whole entry, looked up, the tested form may be a part, canonical isoform): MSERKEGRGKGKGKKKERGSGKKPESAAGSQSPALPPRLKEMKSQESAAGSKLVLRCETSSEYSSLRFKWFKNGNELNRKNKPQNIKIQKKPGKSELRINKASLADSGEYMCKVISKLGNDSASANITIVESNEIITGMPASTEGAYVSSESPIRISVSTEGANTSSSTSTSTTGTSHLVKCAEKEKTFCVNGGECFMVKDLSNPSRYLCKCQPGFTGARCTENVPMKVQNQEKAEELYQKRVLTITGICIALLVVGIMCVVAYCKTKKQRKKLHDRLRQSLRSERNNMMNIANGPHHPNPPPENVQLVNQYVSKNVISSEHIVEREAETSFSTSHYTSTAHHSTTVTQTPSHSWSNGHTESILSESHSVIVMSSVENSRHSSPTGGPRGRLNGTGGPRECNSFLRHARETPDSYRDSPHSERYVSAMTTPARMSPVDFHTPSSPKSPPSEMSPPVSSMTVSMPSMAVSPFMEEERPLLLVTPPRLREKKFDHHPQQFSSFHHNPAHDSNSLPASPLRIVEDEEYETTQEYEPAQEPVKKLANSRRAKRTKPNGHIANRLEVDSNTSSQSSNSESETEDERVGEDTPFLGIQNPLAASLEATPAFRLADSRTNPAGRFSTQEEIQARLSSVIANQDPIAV
# [7] = test system: Neuregulin-1 EGF-like domain; assay: binders of neuregulin-1 EGF-like domain, primary screen, biochemical, small-molecule microarray, 635 nm fluorescence (AID 1081); settings: small-molecule microarray binding, higher = more signal;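 also: binding of the protein to compounds printed on small-molecule microarray slides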
# [8] = FRG1 promoter luciferase signal modulators, primary screen, FRG1 inhibition for FSHD, cell-based, C2C12 myotubes, firefly/Renilla luciferase, luminescence (AID 1084); settings: higher = more signal, called active from +8 up or from −8 down
# [9] = binders of probe aFST on microarray, primary screen, stem cell growth factor project, biochemical, small-molecule microarray, fluorescence 635/667 (AID 1086); settings: higher = more signal;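 also: score merges 667 nm fluorescence with signal-to-noise of each printed compound spot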
# [10] = binders of probe aHhip on microarray, primary screen, stem cell growth factor project, biochemical, small-molecule microarray, fluorescence 635/667 (AID 1087); settings: higher = more signal;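 also: score merges spot fluorescence at 667nm with spot signal to noise ratio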
Structure (SMILES),composite z-score [1],composite z-score [2],composite z-score [3],composite z-score [4],composite z-score [5],composite z-score [6],composite z-score [7],z-score [8],composite z-score [9],composite z-score [10]
CCOc1cc(C(O)C2C=CC3C(=O)N(c4ccccc4)C(=O)C3N2Nc2ccc(C#N)cc2)ccc1O (stereo not given),-0.17,-0.223,0.0024,0.11,1.27,1,0.836,0.163 (inactive),0.0472,0.0139
O=C1O[C@H](c2ccccc2)[C@H](c2ccccc2)N2[C@H]1[C@@H](C(=O)NC[C@H](O)c1ccccc1)[C@]1(C(=O)Nc3ccc(C#CCCO)cc31)[C@H]2c1ccc(OCCO)cc1,0.141,0.628,0.0521,0.984,0.782,1.23,1.23,1.59 (inactive),0.131,-0.226
O=c1n(-c2ccccc2)c(=O)n2n1CC(COc1ccccc1)=C([C@H](O)CCc1ccccc1)[C@@H]2CO,-0.333,-0.0765,-0.141,0.265,0.094,-0.153,0.0463,-2.53 (inactive),0.0915,-0.318
O=C1O[C@@H](c2ccccc2)[C@@H](c2ccccc2)N2[C@@H](c3ccc(OCCO)cc3)[C@]3(C(=O)Nc4ccccc43)[C@@H](C(=O)O)[C@H]12,0.161,0.144,-0.0336,1.02,0.381,1.5,1.45,-0.0089 (inactive),0.0284,-0.407
C=C(COC)C(=O)CC[C@@H](OC(=O)c1cccnc1)c1ccc(OCCO)cc1,0.193,0.112,-0.172,0.182,1.02,0.403,1.49,-1.32 (inactive),0.343,-0.0237
COC(=O)c1c2oc(c1C(=O)OC)C(=O)N(Cc1ccccc1)Cc1cn(nn1)C[C@H](Cc1ccccc1)NC(=O)N[C@H](CO)CC2,-0.462,-0.277,-0.105,0.138,-0.0194,0.229,1.1,-0.736 (inactive),0.0118,0.0092
CN(C)CCCCNC(=O)[C@@H]1C[C@@H]2C(=O)N[C@@H](Cc3ccccc3)C(=O)N2[C@@H]1c1cccc(OCCO)c1,-0.185,0.971,0.0281,0.645,-0.729,0.382,0.905,3.35 (inactive),0.218,0.0524
C[C@@H]1NC(=O)[C@@]23C(=O)N[C@@H](Cc4ccccc4)C2[C@H](C)[C@@]2(C)O[C@H]2C3/C=C/C/C=C\CNC(=O)[C@@H]2CCCN2C1=O (stereo not given in full),-0.301,0.009,-0.158,0.139,-0.355,-0.365,0.519,0.251 (inactive),-0.276,-0.249
O=C1OCCC/C=C\[C@H]2OC34C=CCN(CCN5CCOCC5)C(=O)[C@H]3N(CCCCCCO)C(=O)[C@@H]4C12 (stereo not given in full),0.0814,2.31,-0.171,-0.291,-0.0784,1.91,1.17,-1.05 (inactive),-0.151,-0.0994
COc1ccc([Si](C)(C)[C@H]2[C@H](CCO)O[C@@]3(C(=O)N(Cc4cccc(N5C(=O)COc6ccccc65)c4)c4ccccc43)[C@@H]2C)cc1,0.295,0.15,-0.0877,0.126,-0.298,0.727,0.828,-2.07 (inactive),-0.203,-0.333
CN1C(=O)C2C=CC(C(O)c3cccc4ccccc34)N(N3CCCCC3)C2C1=O (stereo not given),0.827,1.12,-0.0122,0.691,1.48,1.67,1.19,1.09 (inactive),0.785,0.0873
O=C1c2ccccc2[C@](Cc2ccccc2I)(C(=O)NCC(F)(F)F)[C@H](c2ccc(CO)cc2)N1C1CCCCC1,-0.0894,-0.089,0.0772,0.94,1.14,1.76,0.985,-0.85 (inactive),0.593,-0.134
CN(C)CCCNC(=O)[C@@]1(c2ccc([N+](=O)[O-])cc2)CC(=O)N(CC23CC4CC(CC(C4)C2)C3)[C@@H]1c1ccc(CO)cc1I,-0.319,0.634,-0.0687,0.272,1.2,0.343,1.36,-2.44 (inactive),1.48,0.0749
O=C1C2C=CC(C(O)c3ccc(F)cc3)N(n3cnnc3)C2C(=O)N1Cc1ccccc1 (stereo not given),0.352,-0.131,-0.12,-0.201,-0.0052,0.439,-0.191,0.594 (inactive),0.19,-0.282
[N-]=[N+]=NCc1ccccc1[C@H]1OC(c2ccc(OCCCO)cc2)=N[C@@]1(CCS(=O)(=O)c1ccccc1)C(=O)N1CCCCC1,0.974,1.28,0.248,0.4,1.51,1.79,1.33,0.225 (inactive),1.42,-0.191
COC(=O)[C@@]1(Cc2ccc(OC)cc2)[C@H]2c3cc(C(=O)N(C)C)n(Cc4ccc(Cl)c(C(F)(F)F)c4)c3C[C@H]2CN1C(=O)c1ccccc1,1.33,0.218,0.262,0.473,1.47,1.39,1.03,0.282 (inactive),1.73,1.71
COCCOC(=O)N1C(=O)[C@@]2(c3cc(C#CC4=CCCCC4)ccc31)[C@H](C(=O)N1CCCCCCC1)[C@H]1C(=O)O[C@H](c3ccccc3)[C@H](c3ccccc3)N1[C@@H]2c1ccc(O)cc1,0.804,0.0395,-0.0226,0.119,0.464,-0.215,1.14,-0.472 (inactive),0.409,-0.31
COc1ccc([Si](C)(C)[C@@H]2[C@@H](CC(=O)N(CCO)Cc3ccccc3)O[C@]3(C(=O)N(Cc4cccc(N5C(=O)c6cccc7cccc5c67)c4)c4ccccc43)[C@H]2C)cc1,-0.143,0.167,-0.105,0.409,-0.127,0.442,0.763,-1.05 (inactive),0.116,-0.0193
O=C1NC(=O)C2C1C=CC(C(O)c1cccc3ccccc13)N2Nc1ccc(Cl)cc1Cl (stereo not given),0.475,-0.974,-0.0752,0.51,1.49,1.53,1,-0.716 (inactive),1.34,-0.0994
[N-]=[N+]=NCc1ccccc1[C@@H]1OC(c2ccc(OCCCO)cc2)=N[C@]1(CCS(=O)(=O)c1ccccc1)C(=O)NCC(O)CO (stereo not given in full),0.445,0.92,0.067,0.367,1.53,2,1.23,-0.547 (inactive),0.923,-0.0994
COc1ccc([Si](C)(C)[C@@H]2[C@@H](CCn3cc([C@H](O)c4ccccc4)nn3)O[C@]3(C(=O)N(Cc4ccc(N5CCC5=O)cc4)c4ccccc43)[C@H]2C)cc1,0.554,-0.163,-0.164,-0.127,-0.564,0.189,0.142,-0.96 (inactive),-0.201,-0.503
COC(=O)[C@@]1(Cc2ccccc2)[C@H]2c3cc(C(=O)N(C)C)n(Cc4c(CO)[nH]cc(C)c4=O)c3C[C@H]2CN1C(=O)c1ccccc1,0.268,0.311,0.206,0.528,1.53,1.49,1.38,-0.325 (inactive),0.608,0.0456
C=CCN1C(=O)[C@@]2(CCS(=O)(=O)c3ccccc3)N=C(c3ccc(OCCCO)cc3)O[C@H]2c2ccccc21,0.162,0.42,0.0076,0.362,1.44,1.72,1.24,-3.77 (inactive),1.03,-0.0672
O=C(NCC(F)(F)F)[C@@H]1c2ccccc2C(=O)N(Cc2ccccc2C(F)(F)F)[C@H]1c1ccc(CO)cc1,0.597,-0.0704,-0.156,0.424,-0.169,0.997,1.3,-1.49 (inactive),-0.181,0.113
COC(=O)[C@@]1(Cc2ccc(F)cc2)[C@H]2c3cc(C(=O)N(C)C)n(CCc4ccc(O)c(OC)c4)c3C[C@H]2CN1C(=O)c1ccccc1,1.71,0.245,0.735,1.27,1.27,-0.0157,1.03,0.245 (inactive),1.7,0.372
CCCCO[C@H]1C[C@H]2C(I)=C[C@@H]1C(=O)[C@]21CO1,-0.329,0.823,-0.0706,0.0657,-0.361,-0.149,-0.44,1.43 (inactive),-0.323,-0.236
